Screens from PubChem.
Shown are actives, neighbours in structure and some others; about 2.7% of the full set was active somewhere.
IP6K1 inh: Primary qHTS assay for small molecule inhibitors of Inositol hexaphosphate kinase 1 (IP6K1) | IP6K1 kinase, ADP-Glo luminescence, 2 h; hits give low values | activity change, % (series mostly up to about 58 µM) | hit rate 0.81% among 140,000; in the data active = activity change below about -25%
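ADP-Glo luminescence measures ADP made by human IP6K1 during a 2 h RT reaction with ATP/IP6 (mix at 1.3 mM/130 uM); top library doses 57.5 and 19.1 uM final.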
KDM5B inhibitor: Primary screen for KDM5B Histone Demethylases FDH-coupled qHTS; KDM5B demethylase, FDH-coupled NADH fluorescence (FDH is formaldehyde dehydrogenase); hit rate 2.6% among 220,000; Potency, µM (doses to about 57.7 µM), most hits filed as inhibitors; active = well fitted inhibition curve with a large enough effect; inconclusive = small, poorly fitted or top-dose-only effect; inactive = no such curve, though single readings can be large or run the other way; also: nearly all actives have a fitted effect of over 70% in size
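KDM5BΔAP (200 nM final) in 50 mM HEPES pH 7.5, 0.01% Tween-20 was preincubated 10 min at RT with compound over a concentration range. Substrate mix (H3K4me3 12.5 µM, α-KG 25 µM, Fe²⁺, ascorbate, NAD⁺, FDH) was added, and NADH fluorescence change over 30 min gave dose-response curves.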
A number is an active result; 0 = inactive; ? = inconclusive; - = no result shown.

SMILES	IP6K1 inh	KDM5B inhibitor
O=C(CCn1c2c(c3ccccc31)CCCC2)N1CCc2nc3cc[nH]n3c(=O)c2C1	0	0
C=CCNc1ccccc1C(=O)NC(C(=O)O)c1c(C)n[nH]c1C (stereo not given)	0	28µM
CC1(CNc2ccccc2)COc2ccc(C(=O)NCCN3CCOCC3)cc2N1 (stereo not given)	0	0
CNc1nc2c(s1)C(c1ccccc1F)CC(=O)N2 (stereo not given)	0	35µM
COc1ccc(C(=O)Nc2ccc3[nH]ccc3c2)cc1	-	0
N#Cc1c(NC(=O)CSc2ncnc3ccccc23)sc2c1CCCCC2	-	0
COc1ccc(-c2nc(C)nc3c2CCN(CC2CCCCC2)CC3)cc1	0	28µM
COCc1nc2nccc(-c3ccc4c(c3)OCCCO4)n2n1	0	18µM
Cc1ccc2nc([C@H]3CCN(C4CCC4)C3)[nH]c2c1	0	28µM
C=CCOc1c(OC)ccc2c1CN(C1CCCC1)C(=O)CCN2CC(O)Cc1ccccc1 (stereo not given)	0	-
Cc1ccc(NC(=O)COc2ccc(Cl)cc2)c(C(=O)O)c1	-	0
CC(CC(=O)Nc1ccc(NC(=O)C(C)(C)C)cc1)c1ccccc1 (stereo not given)	-	0
Cc1nn(CC(=O)N2CCCCC2)c(=O)c2cc3occc3n12	0	0
CCN(CC)C(=O)c1cc2c(s1)CCC(C(=O)N1CCN(c3ccccn3)CC1)C2 (stereo not given)	0	28µM
COCc1cccc(C(=O)NC(C)c2cccc(OC(F)F)c2)c1 (stereo not given)	-	0
Fc1cc(F)cc(Cc2nc3nccc(-c4cccs4)n3n2)c1	0	25µM
CC(=O)N1CCN(c2nc(-c3c(C)noc3C)cc3c2cc(-c2ccccc2)n3C)CC1	0	40µM
COc1ccccc1-c1ccc(CN2CCCCC2C(=O)NC2CCCCC2)cc1 (stereo not given)	0	-
CCOc1ccccc1NC(=O)Nc1nnc(N(CC)c2ccccc2)s1	-	0
C[S+](=O)([O-])CCn1ncc2cc(OCC3CCN(c4ncccn4)CC3)ccc21	0	35µM
O=C(O)c1ccc(CN2Cc3[nH]cnc3C[C@H]2c2nc(-c3ccc(F)cc3)no2)cc1	0	?
CN(C)c1ccc(-c2ccnc(N[C@H]3CO[C@H]4[C@@H]3OC[C@@H]4NC(=O)NCc3ccccc3)n2)cc1	0	28.2µM
Cn1ccc(NC(=O)c2ccc(-c3ncc4cnc(-c5cccc(F)c5)cn34)cc2)n1	0	?
CN(C)C(=O)c1cccn2nccc12	0	?
COc1ccc(N2CC(c3noc(-c4cc(OC)cc(OC)c4)n3)CC2=O)cc1 (stereo not given)	0	?
SMILES	IP6K1 inh	KDM5B inhibitor
CCc1ccc(-c2noc(CSc3nc4ccccc4c(=O)n3CCCO)n2)cc1	-	0
COc1ccc(-c2ccc3nnc(CNC(=O)c4cc(Cl)ccc4F)n3n2)cc1	0	28µM
O=C(c1ccccc1)N1CCC2(C1)C(=O)N(CCc1ccccc1)c1ccccc12 (stereo not given)	0	0
CCN(CC)C(=O)c1cc(C(=O)Nc2ccc(F)c(Cl)c2)n(C)n1	-	0
Cc1ccccc1-c1nccc2c(=O)cc(-c3cccnc3)oc12	0	40µM
O=C(c1ccc(C(F)(F)F)cc1)N1CCCC(C(=O)N2CCC(N3CCOCC3=O)CC2)C1 (stereo not given)	0	-
O=C(NCc1ccc(Cl)nc1)c1cnn2c1CN(C(=O)c1ccccc1)CC2	0	0
CCCn1nccc1C(=O)NCc1cccnc1Oc1ccc(C)nc1	0	32µM
O=S(=O)(c1cccc2nsnc12)N1CCCCCC1c1cccc(F)c1 (stereo not given)	-	0
COCCNC(=O)c1nc2c(o1)CCN(Cc1cccc(F)c1F)CC2	0	?
CCOC(=O)C1CCCN(C(=O)c2ccc3c(c2)sc2nc(-c4ccc(C)cc4C)cn23)C1 (stereo not given)	0	0
CC(C)CCNC(=O)c1ccc(-c2nnc3ccc(NC(=O)C4CCC4)cn23)cc1	0	?
O=C1C=CC=C/C1=C\N(O)c1ccccc1	-	0
O=C(NC1CCN(c2cc(-c3cccs3)[nH]n2)C1)c1cccc(Br)c1 (stereo not given)	0	7.94µM
CN(C)c1ccc(C(=O)N2CCN3C(=O)c4cc(-c5ccc6c(c5)OCO6)ccc4NC(=O)[C@H]3C2)cc1	0	35µM
CN(C)[C@@H]1[C@@H](NC(=O)CCc2nc3ccccc3[nH]c2=O)[C@H]2CCO[C@H]21	0	28µM
O=C1NCC2(CCCN(C(=O)c3cn[nH]c3-n3cnnn3)C2)O1 (stereo not given)	0	0
Cc1ccccc1-c1nc(N2CCOCC2)cc2c1CN(c1ccccc1)C2=O	0	35.5µM
